According to PubChem BioAssay:
Activity calls are given as the source filed them.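 The calls were made as follows, unless noted: active = inhibition at or above 50% at 10 µM; inactive = inhibition below 50%.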

Columns and labels:
[1] = inhibitors of TNFa-induced NFkB p65 translocation, primary screen, imaging, HUVEC, MLSMR starter and 10KST1 sets (AID 438;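 active = inhibition above 20% together with a positive visual image hit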;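 also: compound added about 3h40 before a 20 min TNFalpha stimulation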;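 as to inhibition: signal is the nuclear over cytoplasmic p65 intensity ratio per well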); conditions: HUVEC TNFa-induced p65 nuclear translocation; cell count: measured here: nuclei count (cytotoxicity indicator), at 2.08 µM; inhibition: at 2 µM, stronger effect = higher value, 0% TNFa-plus-vehicle, 100% no-TNFa wells
[2] = reduction of polyQ htt aggregates in cells – imaging, exon1htt(103Q)mCFP cells, high-content imaging, primary screen (AID 483;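 active = visual image review flags a hit and inhibition of aggregation exceeds 20%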;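 also: compound exposure lasted 3 days before fixation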;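 as to nuclei count: percent of the per-plate median nuclei count of sample wells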); conditions: exon1htt(103Q)mCFP cell line, aggregate imaging, at 2 µM; inhibition of aggregation: stronger effect = higher value; nuclei count: measured here: cell count, toxicity
[3] = endothelial E-selectin expression blockers – imaging, HUVEC, immunofluorescence, MLSMR starter and 10KST1 sets, primary screen (AID 487;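 active = visually confirmed hit in the image check and inhibition above 20%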;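 as to inhibition: signal is fraction of cell area covered by stained E-selectin grains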;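 as to nuclei count: 100% = median nuclei count of all wells on the same plate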); conditions: HUVEC TNFalpha-induced E-selectin immunofluorescence imaging, at 2 µM; inhibition: stronger effect = higher value; nuclei count: measured here: cell number, toxicity
[4] = biological target: Voltage-gated potassium channel subunit beta-2 (Rattus norvegicus) (UniProt P62483); assay: inhibitors of rat Kvbeta2 reductase activity – biochemical, NADPH fluorescence, primary screen (AID 622;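 active = fluorescence slope higher than the sample average by over 3 SD, cut at about -0.22 in these data, passing the limit was not always enough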;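 also: slope of raw intensity against log time taken from 70 to 1610 s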); conditions: recombinant KvBeta, 4-cyanobenzaldehyde reduction, at 10 µM, stronger effect = higher value
[5] = biological target: Voltage-gated potassium channel subunit beta-2 (Rattus norvegicus) (UniProt P62483); assay: enhancers of rat Kvbeta2 NADPH turnover – biochemical, NADPH fluorescence, primary screen (AID 623;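 active = NADPH fluorescence slope more negative than the mean of all samples by about 3 SD, 99.7% confidence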;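 also: fluorescence intensity change per second fitted from 20 to 320 s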); conditions: Recombinant KvBeta, NADPH fluorescence decrease slope, 10 min; at 10 µM; stronger effect = lower value
[6] = biological target: Alpha-2C adrenergic receptor (Homo sapiens) (UniProt P18825); assay: compounds altering alpha2C-coupled GIRK flux – cell-based, HEK293 alpha2C/GIRK1/2, thallium flux, primary screen (AID 624;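 active = fluorescence slope after compound addition differing from the mean of all screened samples at 99.7% confidence, in either direction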;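 also: slope of fluorescence ratio to pre-addition baseline per second over 15 to 24 s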); conditions: thallium flux BTC fluorescence, at 10 µM, actives lie on both sides
[7] = blockers of RIG-like receptor reporter activation – cell-based, Sendai virus stimulus, luciferase, 10K MLSCN set, TLR/RLR signaling modifier project, primary screen (AID 602276); conditions: HEK293 RL24 IRF3 luciferase reporter, at 10 µM, stronger effect = higher value;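 also: firefly luciferase from ISG56 promoter only with Renilla not read in this screen; 0% = Sendai virus plus DMSO and 100% = medium plus DMSO without virus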
[8] = TLR3 IRF3 reporter activation blockers – cell-based, poly I:C stimulus, luciferase, 10K MLSCN set, primary screen (AID 602277;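 active = inhibition of the reporter signal at or above 50%; inactive = inhibition below 50%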); conditions: HEK293-TLR3 RL24 IRF3 luciferase reporter, at 10 µM, stronger effect = higher value

Sequence of Voltage-gated potassium channel subunit beta-2 (Rattus norvegicus) (P62483 whole entry, looked up): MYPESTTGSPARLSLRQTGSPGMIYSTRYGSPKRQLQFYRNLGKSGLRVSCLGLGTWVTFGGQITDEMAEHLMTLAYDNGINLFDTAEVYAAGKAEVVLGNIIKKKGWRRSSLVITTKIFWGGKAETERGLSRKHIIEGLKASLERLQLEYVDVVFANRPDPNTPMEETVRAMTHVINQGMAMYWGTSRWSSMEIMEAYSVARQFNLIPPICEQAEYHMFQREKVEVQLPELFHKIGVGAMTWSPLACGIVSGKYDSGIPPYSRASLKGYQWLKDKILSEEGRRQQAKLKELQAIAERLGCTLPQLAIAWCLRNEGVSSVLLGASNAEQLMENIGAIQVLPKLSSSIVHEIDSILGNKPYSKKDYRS
Sequence of Alpha-2C adrenergic receptor (Homo sapiens) (P18825 whole entry, looked up): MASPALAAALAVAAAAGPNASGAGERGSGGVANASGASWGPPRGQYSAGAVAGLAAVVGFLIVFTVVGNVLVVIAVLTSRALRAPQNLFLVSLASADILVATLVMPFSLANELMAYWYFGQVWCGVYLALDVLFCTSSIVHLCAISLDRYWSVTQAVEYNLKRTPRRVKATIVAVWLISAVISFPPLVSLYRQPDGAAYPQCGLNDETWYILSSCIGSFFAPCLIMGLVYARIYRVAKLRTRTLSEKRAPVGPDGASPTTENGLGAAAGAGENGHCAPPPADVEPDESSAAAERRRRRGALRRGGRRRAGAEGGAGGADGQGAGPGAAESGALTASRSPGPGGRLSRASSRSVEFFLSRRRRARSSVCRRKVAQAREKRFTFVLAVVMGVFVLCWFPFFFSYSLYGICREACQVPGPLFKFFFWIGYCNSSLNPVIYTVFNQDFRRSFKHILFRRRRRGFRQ

| SMILES | cell count [1] | inhibition [1] | inhibition of aggregation [2] | nuclei count [2] [%] | inhibition [3] | nuclei count [3] [%] | fluorescence slope [4] | NADPH fluorescence slope [5] | slope [6] | inhibition [7] | inhibition [8] |
| --- | --- | --- | --- | --- | --- | --- | --- | --- | --- | --- | --- |
| CCOC(=O)C1=C(O)CCn2c1nc1ccccc12 | 376 | 2% (inactive) | 14.2% (inactive) | 56.5 | -214% (inactive) | 98.6 | -0.504 (inactive) | -0.000164 (inactive) | 0.005 (inactive) | 9.43% (inactive) | -0.0537% (inactive) |
| CCn1c(SCC(=O)Nc2ccc3c(c2)OCO3)nnc1-c1ccccc1O | 468 | -6.3% (inactive) | 2% (inactive) | 113 | -143% (inactive) | 151 | -0.5 (inactive) | -5.6e-05 (inactive) | 0.0056 (inactive) | 11.9% (inactive) | 0.128% (inactive) |
| O=C(c1cccs1)N1CCN=C1SCc1ccccc1 | 435 | 3.1% (inactive) | 6.2% (inactive) | 106 | -33.5% (inactive) | 111 | -0.445 (inactive) | -9.7e-05 (inactive) | 0.00597 (inactive) | 2.79% (inactive) | -0.0227% (inactive) |
| CCN(CC)C(=O)Cn1c(=O)n(Cc2ccccc2Cl)c2c1c(=O)n(C)c(=O)n2C | 678 | -6.4% (inactive) | 21.9% (inactive) | 94.3 | 49% (inactive) | 85.7 | -0.45 (inactive) | 3.6e-05 (inactive) | 0.00765 (inactive) | 2.5% (inactive) | 10.3% (inactive) |
| N#Cc1c(NCc2ccccc2)ccnc1NCc1cccnc1 | 720 | 2.9% (inactive) | -8.3% (inactive) | 104 | 67.5% (active) | 80.8 | -0.288 (inactive) | -6.2e-05 (inactive) | 0.00541 (inactive) | -0.363% (inactive) | -44.8% (inactive) |
| N#CCCN1CCN(S(=O)(=O)c2ccc(S(=O)(=O)NC3CCCC3)cc2)CC1 | 689 | -10% (inactive) | -6.8% (inactive) | 126 | -2.1% (inactive) | 126 | -0.624 (inactive) | -3.6e-05 (inactive) | 0.00706 (inactive) | -1.55% (inactive) | 28.4% (inactive) |
| CCOC(=O)c1ccc2[nH]c(C)c(CN3CCN(C)CC3)c(=O)c2c1 | 332 | 6.1% (inactive) | 11.1% (inactive) | 89.7 | 20.8% (inactive) | 112 | -0.471 (inactive) | -4e-05 (inactive) | 0.00513 (inactive) | -4.42% (inactive) | 21.9% (inactive) |
| CCN(C(=O)c1cn(C)c(=O)c2cc(OC)c(OC)cc12)c1ccccc1C | 175 | 0.3% (inactive) | 12.8% (inactive) | 94.1 | -21.1% (inactive) | 114 | -0.59 (inactive) | -2.6e-05 (inactive) | 0.00574 (inactive) | 0.738% (inactive) | 16.5% (inactive) |
| CCc1[nH]nc2c1C1(CCN(C(=O)OCc3ccccc3)CC1)C(C#N)=C(N)O2 | 823 | 0.6% (inactive) | 12.7% (inactive) | 114 | -28.9% (inactive) | 124 | -0.494 (inactive) | -4.5e-05 (inactive) | 0.00458 (inactive) | 17.6% (inactive) | 13.6% (inactive) |
| CN(C)C(=O)N1CCCC(C(=O)NCc2ccccc2)C1 (stereo not given) | 606 | -3.9% (inactive) | -1.5% (inactive) | 84 | -50.4% (inactive) | 112 | -0.341 (inactive) | -2.4e-05 (inactive) | 0.00548 (inactive) | 40.6% (inactive) | 25.4% (inactive) |
| COc1ccccc1N1C(=O)CCC1(C#N)c1ccccc1 (stereo not given) | 567 | 6.9% (inactive) | -0.9% (inactive) | 87.7 | -30.3% (inactive) | 72.2 | -0.62 (inactive) | 6e-06 (inactive) | 0.0062 (inactive) | -5.14% (inactive) | 9.48% (inactive) |
| CCOC(=O)N1CCC(c2cc(=O)n3[nH]c(C)c(-c4ccc(F)cc4)c3n2)CC1 | 743 | -13.4% (inactive) | -25.8% (inactive) | 120 | -82.2% (inactive) | 119 | -0.589 (inactive) | 1.5e-07 (inactive) | 0.00863 (inactive) | 11.5% (inactive) | 31% (inactive) |
| Cc1ccc(Cn2c(SCCN3CCCCC3)nc3c2c(=O)[nH]c(=O)n3C)cc1 | 575 | -6.4% (inactive) | 5.6% (inactive) | 71.5 | 29.9% (inactive) | 100 | -0.577 (inactive) | -2.5e-05 (inactive) | 0.00647 (inactive) | 3.78% (inactive) | 32.9% (inactive) |
| CCOC(=O)C(C)(C)Sc1nc2c(cnn2-c2ccc(Cl)cc2)c(=O)[nH]1 | 623 | -5.2% (inactive) | -10.2% (inactive) | 119 | -27.2% (inactive) | 102 | -0.59 (inactive) | -5e-05 (inactive) | 0.00733 (inactive) | 9.09% (inactive) | 16.7% (inactive) |
| Cc1c(C(=O)OCc2ccccc2)[nH]c2c1C(=O)CC(c1ccco1)C2 (stereo not given) | 721 | 12.7% (inactive) | -170% (inactive) | 3.7 | -63.1% (inactive) | 107 | -0.569 (inactive) | -1.8e-05 (inactive) | 0.00645 (inactive) | 45.4% (inactive) | 80.4% (active) |
| CCCC(=O)Nc1ccccc1-c1nnn(CC(=O)Nc2ccc(OC)cc2)n1 | 674 | 21.5% (inactive) | -11.7% (inactive) | 115 | -36.7% (inactive) | 83.3 | -0.36 (inactive) | 1e-05 (inactive) | 0.0062 (inactive) | 14.1% (inactive) | 13.7% (inactive) |
| CCOC(=O)C1CCN(C(=O)CCCCn2c(=O)[nH]c3ccccc3c2=O)CC1 | 517 | -8.6% (inactive) | -27.5% (inactive) | 100 | -54.8% (inactive) | 126 | -0.563 (inactive) | 3.1e-05 (inactive) | 0.00611 (inactive) | 0.817% (inactive) | -29.5% (inactive) |
| CCOC(=O)N1CCN(C(=O)c2ccc3c(SCC(=O)O)c4c(nc3c2)CCCC4)CC1 | 819 | -5.2% (inactive) | 14.8% (inactive) | 100 | -74.3% (inactive) | 137 | -0.542 (inactive) | 7.3e-06 (inactive) | 0.00656 (inactive) | 9.84% (inactive) | 21.6% (inactive) |
| COc1ccc(OC)c2[nH]c(=O)c(CCNC(=O)C(C)C)cc12 | 629 | -21.1% (inactive) | 7.9% (inactive) | 79.4 | -27.3% (inactive) | 112 | -0.56 (inactive) | -1.8e-05 (inactive) | 0.00598 (inactive) | -3.11% (inactive) | 9.79% (inactive) |
| CCC(Sc1nc(-c2ccccc2)c(C#N)c(=O)[nH]1)C(=O)Nc1cc(C)on1 (stereo not given) | 327 | 2.5% (inactive) | -9.8% (inactive) | 115 | -74.9% (inactive) | 127 | -0.357 (inactive) | -1.8e-05 (inactive) | 0.00594 (inactive) | 6.22% (inactive) | 7.77% (inactive) |
| CC(=O)Nc1cc2c(nc1C)nc(C)n2Cc1ccc(Br)cc1 | 419 | -1.6% (inactive) | 7.8% (inactive) | 92 | -83.5% (inactive) | 118 | -0.526 (inactive) | -0.000178 (inactive) | 0.00402 (inactive) | 15% (inactive) | -9.25% (inactive) |
| CCN(CC)C(=O)C1CCCN(Cc2ccc(N(C)C)cc2)C1 (stereo not given) | 376 | 0% (inactive) | -25.6% (inactive) | 99 | -48.8% (inactive) | 124 | -0.462 (inactive) | 7.7e-05 (inactive) | 0.00605 (inactive) | 17.9% (inactive) | 26.8% (inactive) |
| COc1nc(OC)nc(N2CCC(C(=O)NCc3cccs3)CC2)n1 | 559 | -15% (inactive) | -22.8% (inactive) | 112 | -1.7% (inactive) | 107 | -0.528 (inactive) | -4.4e-05 (inactive) | 0.00626 (inactive) | -3.8% (inactive) | -2.92% (inactive) |
| Cn1nc(CC(=O)Nc2ccc(N3CCN(C(=O)OC(C)(C)C)CC3)cc2)c2ccccc2c1=O | 639 | -32.6% (inactive) | -11.8% (inactive) | 91.2 | -34.7% (inactive) | 99 | -0.493 (inactive) | 8.9e-05 (inactive) | 0.00619 (inactive) | -10.5% (inactive) | -50.4% (inactive) |
| O=C(NCc1ccccn1)c1cc(-n2cnnc2)ccc1Cl | 365 | -3.9% (inactive) | -1.2% (inactive) | 112 | -3.1% (inactive) | 110 | -0.502 (inactive) | -3.7e-05 (inactive) | 0.00641 (inactive) | 2.94% (inactive) | 10.6% (inactive) |
